# D1 agonist: agonists of human D1 dopamine receptor; actives 1% (n = 360,000); activation, % at 2 µM; HEK293 T-REx D1 cells, calcium flux, agonist mode; P21728; AID 504660; note: 0% is about no effect
#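 Agonism was scored from calcium flux recorded over 180 s (1 read/s) after pintool compound addition, following a 10-cycle baseline. Cells were inducible force-coupled HEK293 TREx D1, plated overnight at 30 C and loaded with no-wash calcium dye.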
# D1 antag: blocks dopamine activation of the human D1 receptor; HEK293 TREx D1 cells, calcium flux, dopamine EC80; stronger effect = lower value; activity change, negative = inhibition, % at 10 µM; actives 3.2% (n = 360,000); in the data active = activity change below about -30%; note: % is set by controls: 0 for no effect and ±100 for the full control effect
#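 Calcium flux readout: force-coupled, inducible Hek293 Trex D1 line, cells induced overnight at 30 C with tetracycline, dye-loaded 30–90 min at RT. Antagonism scored against EC80 dopamine challenge given 180 s after compound.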
# TRHR agonist: TRH receptor (human) agonism; P34981; TRHR cells, calcium flux fluo-8, FDSS agonist mode; activation, % at 2 µM; actives 0.18% (n = 360,000); note: 0% is about no effect
# Target sequence (P34981 whole entry, looked up): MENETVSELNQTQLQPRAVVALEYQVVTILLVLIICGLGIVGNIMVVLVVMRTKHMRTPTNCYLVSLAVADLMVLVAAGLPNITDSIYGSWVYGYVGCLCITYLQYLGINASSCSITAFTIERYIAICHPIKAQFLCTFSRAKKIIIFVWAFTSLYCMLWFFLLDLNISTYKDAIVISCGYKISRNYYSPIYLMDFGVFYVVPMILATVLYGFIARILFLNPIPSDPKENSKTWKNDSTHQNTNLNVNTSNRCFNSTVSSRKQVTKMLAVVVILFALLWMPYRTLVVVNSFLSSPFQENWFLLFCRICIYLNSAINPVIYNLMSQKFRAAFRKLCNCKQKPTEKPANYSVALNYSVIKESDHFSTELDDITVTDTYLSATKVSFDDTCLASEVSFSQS
#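 TRHR-expressing cells, plated overnight in medium with 10% serum, were loaded with fluo-8 calcium dye at room temperature. After a 10 s baseline, library compound was pin-added and calcium release was recorded kinetically (ex 480/em 530) as agonist response.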
# D1 PAM: enhances dopamine response at the human D1 receptor | HEK293 TREx D1 cells, calcium flux, dopamine EC20 potentiation | AID 504651 | actives 0.036% (n = 360,000) | P21728 | potentiation, % at 10 µM; in the data active = potentiation above about 30%; note: 0% is about no effect
# TRHR enhancer: allosteric enhancers of human TRH receptor | actives 0.66% (n = 360,000) | enhancement, % at 2 µM | P34981 | TRHR cells, fluo-8 calcium fluorescence, EC20 TRH enhancement; in the data active = enhancement above about 30%; note: 0% is about no effect
#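 Enhancer read-out: after compound pinning and an initial kinetic agonist-mode read, an EC20 of TRH (10 nM final) was injected and fluo-8 calcium signal (Ex 480/Em 530) followed at 1 s/cycle for 100 cycles in TRHR-expressing cells.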
# Active calls of the source: *. Sampled rows, rich in hits. Any-hit rate of the full collection: about 4.7%. Cut-off read from the data, not from the text of the source, unless noted: active = activation above about 30%; inactive = the rest.
SMILES,D1 agonist,D1 antag,TRHR agonist,D1 PAM,TRHR enhancer
C=CCn1c(COc2ccc(OC)cc2)nc2ccccc21,1,-35*,0,-4,-1
Fc1cccc(Nc2ncnc3c2cnn3-c2ccccc2)c1,3,-13,1,-13,2
NC(=O)c1cc2ccc(O)cc2oc1=NCc1ccccc1,150*,-17,26,-8,0
COc1ccc(C(C)=O)cc1CSc1nc(NCCc2ccccc2)c2ccccc2n1,6,9,0,-4,1
O=C(O)c1ccc(N/N=C/c2cccc(F)c2)cc1,2,-1,0,5,3
Cc1ccc(NC(=O)CSc2nc3ncc(Cl)cc3[nH]2)c(C)c1,10,0,0,-4,-1
Cc1ccc(C)c(N(C)C(=O)c2cc3c(s2)-c2ccccc2OC3)c1,-1,8,0,2,8
O=C(NCc1cccnc1)Nc1ccc(Cl)c(Cl)c1,13,-46*,1,-6,-7
N#C/C(=C\c1ccccn1)c1nc2ccccc2s1,148*,-3,45*,7,3
O=c1oc2cc(O)ccc2cc1-c1nc2c(s1)CCc1ccccc1-2,283*,-23,199*,-10,-23
COc1ccc(Oc2ccc(N/C=C3\CCCC3=O)cc2)cc1,7,3,0,-5,0
CCN(c1ccccc1)S(=O)(=O)c1ccc(Cl)c(NC(=O)COC(=O)C2CC2C)c1 (stereo not given),7,-31*,0,-3,2
Cc1oc(-c2ccc(Cl)cc2)nc1CN1CCC(C(=O)NCCCN2CCCC(C)C2)CC1 (stereo not given),4,-30*,0,-5,7
COc1ccc2oc(=O)c(C(=O)NCCc3c(C)[nH]c4c(C)cccc34)cc2c1,-1,6,0,-1,51*
Cc1ccc(NC(=O)CN(CCc2ccccc2)S(=O)(=O)c2ccccc2)c(C)c1,6,-12,1,-2,-11
COc1cc(NC(=O)c2ccccn2)cc(OC)c1OC,0,17,0,-2,30*
COc1cccc(-c2nnc(-c3cc4cc(Cl)ccc4oc3=O)o2)c1,1,31,1,-3,-5
CN(C)CCNc1nc(S(=O)(=O)c2ccccc2)c(Cl)s1,5,-5,1,-4,2
COc1ccc(-c2cc(-c3ccc(O)cc3)nc(N)c2C#N)cc1,2,-10,0,-18,-3
COC(=O)c1ccc(C(=O)OC)c(NC(=O)CSCc2ccc(Br)cc2)c1,33*,-42*,1,-3,7
CN(C(=O)COC(=O)c1ccccc1OCc1ccc(F)cc1)C1CCS(=O)(=O)C1 (stereo not given),-1,-31*,1,-6,12
Cc1nc(C)n(CC(C)C(=O)N2CCN(S(=O)(=O)c3ccccc3)CC2)n1 (stereo not given),11,-3,-1,-2,-5
CCn1c(N2CCN(C(=S)NCC(C)C)CC2)nc2ccccc21,5,-3,0,-3,-6
Cc1cccc2c1-c1sc(C(=O)N3CCN(c4ccc(F)cc4)CC3)cc1CO2,1,10,0,-2,0
Cc1cc(C)nc(NC(=NCCc2c[nH]c3ccccc23)NC(=O)C(C)(C)C)n1,3,-55*,0,-18,2
CCC(=O)Nc1cccc(NC(=S)NC(=O)c2ccc(C)cc2)c1,2,-2,0,-4,2
Cc1cccc(NC(=O)CSc2nc3ccccc3c3nc(CCn4cncc4C)nn23)c1,1,8,0,1,0
CC(C)(C)C(=O)Nc1ccc2nc(SCCOc3ccccc3Cl)sc2c1,30*,-1,-1,3,7

# Compound activity (PubChem)
